Source: PubChem (The Scripps Research Institute Molecular Screening Center)
PLCg1 inh = PLC-gamma1 enzyme inhibitors, primary screen, biochemical, fluorescence, purified enzyme. AID 720700, 2013. inhibition, % at 12.2 µM. fluorogenic substrate. 370,000 tested, 0.84% active; in the data active means inhibition above about 9.5%
proKLK7 act = proKLK7 zymogen activators, primary screen, biochemical, fluorescence intensity; Kallikrein-7 (Homo sapiens), P49862; purified proKLK7, EDANS-DABCYL substrate fluorescence; 100% is mature enzyme control, 0% vehicle; activation, % at 7 µM; 370,000 tested, 0.9% active; AID 652039, 2013;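 active means activation above the mean of all tested compounds plus 3 SD, computed per campaign excluding outliers beyond control limits, cut at about 13% in these data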
HGIII-sPLA2 inh = human group III sPLA2 inhibitors, primary screen, biochemical, QFRET, BODIPY PC-A2 liposome substrate; Group 3 secretory phospholipase A2 (Homo sapiens), Q9NZ20; QFRET BODIPY PC-A2 liposome hydrolysis, fluorescence; inhibition, % at 12.2 µM; 370,000 tested, 0.56% active; AID 743126, 2013;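 active means inhibition above mean plus 3 SD of compounds lying within the high and low control bounds, cut at about 19% in these data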
Target sequence (Q9NZ20 whole entry, looked up): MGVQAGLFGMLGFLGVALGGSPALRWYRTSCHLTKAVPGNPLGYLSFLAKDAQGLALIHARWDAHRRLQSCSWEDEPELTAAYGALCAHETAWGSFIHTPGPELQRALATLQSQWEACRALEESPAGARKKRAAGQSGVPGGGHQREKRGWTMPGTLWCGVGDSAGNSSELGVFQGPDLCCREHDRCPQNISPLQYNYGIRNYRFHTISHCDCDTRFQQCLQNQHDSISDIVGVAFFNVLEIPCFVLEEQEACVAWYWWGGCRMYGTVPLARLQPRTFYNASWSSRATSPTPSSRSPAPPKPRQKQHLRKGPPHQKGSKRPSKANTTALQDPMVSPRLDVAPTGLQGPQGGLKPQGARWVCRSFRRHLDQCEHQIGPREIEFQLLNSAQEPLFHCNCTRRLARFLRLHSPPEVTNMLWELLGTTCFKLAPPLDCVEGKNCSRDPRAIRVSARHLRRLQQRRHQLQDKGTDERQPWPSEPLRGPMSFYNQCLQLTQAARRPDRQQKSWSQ
ADAM10 inh = human ADAM10 inhibitors, primary screen, biochemical, QFRET, HTS | inhibition, % at 7 µM | 370,000 tested, 0.62% active | recombinant ADAM10, EDANS/DABCYL FRET peptide cleavage, 3 h;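 active means inhibition above a per-campaign cutoff equal to the mean of compounds falling between control-based bounds plus 3 SD, cut at about 20% in these data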
PLC-beta3 inh = human PLC-beta3 inhibitors, primary screen, biochemical, fluorescence; 1-phosphatidylinositol 4,5-bisphosphate phosphodiesterase beta-3 (Homo sapiens), Q01970; inhibition, % at 12.2 µM; 370,000 tested, 0.18% active; Purified PLC-beta3, fluorogenic substrate; in the data active means inhibition above about 11%
ADAM17 inh = ADAM17 inhibitors, primary screen, biochemical, QFRET; Disintegrin and metalloproteinase domain-containing protein 17 (Homo sapiens), P78536; recombinant ADAM17, EDANS/DABCYL FRET peptide cleavage; inhibition, % at 6.95 µM; 370,000 tested, 0.83% active; AID 720648, 2013;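 active means inhibition above the mean of compounds lying between control limits plus 3 SD, set per campaign, cut at about 8.5% in these data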
ADAM10 confirm = human ADAM10 inhibitors, confirmation, biochemical, QFRET, triplicate; shares compounds with ADAM10 inh; ADAM10 QFRET peptide cleavage, EDANS fluorescence; inhibition, % at 6.95 µM; 2,100 tested, 1% active;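 active means inhibition above about 20% chosen separately for each screening run, limit read from the data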
ADAM17 ctr = ADAM17 inhibitors, counter-screen for ADAM10 exosite inhibitor project, biochemical, QFRET, high throughput; inhibition, % at 6.95 µM; 2,100 tested, 0.5% active; ADAM17 QFRET peptide cleavage, EDANS fluorescence; shares compounds with ADAM10 inh; AID 743214, 2013;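 active means mean triplicate inhibition above the solvent-only control wells' mean plus 3 SD, cut at about 12% in these data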
ADAM10 counter = ADAM10 inhibitors, counter-screen for ADAM17 exosite inhibitor project, biochemical, FRET, human ADAM10; shares compounds with ADAM17 inh; recombinant ADAM10, EDANS/DABCYL FRET peptide cleavage, 3 h; inhibition, % at 6.95 µM; 2,900 tested, 47% active; AID 743256, 2014;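 active means mean inhibition over the triplicate runs exceeds the activity threshold set in the earlier primary screen, cut at about 20% in these data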
ADAM17 confirm = ADAM17 inhibitors, hit retest, confirmation, biochemical, QFRET peptide cleavage | recombinant ADAM17, EDANS/DABCYL QFRET peptide cleavage | 2,900 tested, 65% active | AID 743257, 2014 | shares compounds with ADAM17 inh | inhibition, % at 6.95 µM;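 active means mean inhibition across replicates above the hit cutoff set in the primary screen, cut at about 8.5% in these data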
Hits are given with their value; 0 = inactive; - = not tested or not shown. The list is not random: actives were taken first. Their share in the collection is about 3.4%.

SMILES	PLCg1 inh	proKLK7 act	HGIII-sPLA2 inh	ADAM10 inh	PLC-beta3 inh	ADAM17 inh	ADAM10 confirm	ADAM17 ctr	ADAM10 counter	ADAM17 confirm
CCCCC[C@@H](C)N1C[C@H](COCc2ccccc2)Oc2cc(N3CC[C@@H](O)C3)ccc2S1(=O)=O	0	0	0	22.2	0	9.9	0	0	39.7	24.1
COc1ccc(-c2n[nH]c(C)c2-c2cnn(-c3ccccc3)c2)c(O)c1	0	0	0	29.8	0	14.9	0	0	23.0	13.6
Cc1nn(Cc2c(F)c(F)c(F)c(F)c2F)c(C)c1NC(=O)c1ccc(COc2ccc(Cl)cc2Cl)o1	0	0	0	25	0	11	0	0	45	19
O=C(Nc1cccnc1)C1CCCN(S(=O)(=O)c2ccccc2)C1 (configuration not stated)	0	0	0	0	0	0	-	-	-	-
CCC(c1nnnn1C1CCCCC1)N1CCN(C2CCCC2)CC1 (configuration not stated)	0	0	0	0	0	0	-	-	-	-
Cn1cccc1C(=O)Nc1ccc(Cl)c(S(=O)(=O)N2CCCCC2)c1	0	0	0	39.9	0	16.9	0	0	0	0
C[C@H](CO)N1C[C@H](C)[C@H](CN(C)S(=O)(=O)c2cccs2)Oc2ccc(NC(=O)Nc3ccc4c(c3)OCO4)cc2CC1=O	0	0	0	27	0	13	0	0	0	14
CCCCN1CCN(C(=O)Cn2c(=O)c3ccccc3n(CC)c2=O)CC1	0	0	0	0	0	0	-	-	-	-
COc1ccc(CN2C(=O)CSCCC2(C)c2nnnn2-c2c(C)cccc2C)cc1 (configuration not stated)	0	0	0	0	0	0	-	-	-	-
CCOc1ccc(-c2cc(C(=O)OC)c3n(c2=O)CCC3)cc1	0	0	0	0	0	0	-	-	-	-
O=C(NCc1ccc2c(c1)OCO2)c1ccccc1Cl	0	0	0	0	0	0	-	-	-	-
CC(C)CN1C(=O)[C@]2(CC(=O)N(C)C2c2ccccc2)c2cc(-n3cc(-c4ccccc4)nn3)ccc21 (some centres not stated)	0	0	0	0	0	0	-	-	-	-
CCCCC[C@@H](C)N1C[C@@H](COCc2ccccc2)Oc2cc(N3CCC[C@H]3C(N)=O)ccc2S1(=O)=O	0	0	0	27.8	0	15.5	0	0	22.5	14.0
CCOc1ccc(-c2[nH]ncc2Oc2cccc(OC)c2)c(O)c1	0	0	0	23.6	0	10.6	0	0	34.7	20.4
CCCCOCCCNC(=O)C[C@H]1C(=O)N(CCCOC)C2=CCCCC[C@]21C(=O)OC	0	0	0	0	0	0	-	-	-	-
N#CCCn1nc(-c2ccccc2)cc1Nc1ccccc1NC(=O)C(F)(F)F	0	0	0	0	0	0	-	-	-	-
C[C@@H]1CN([C@H](C)CO)C(=O)c2cc(NC(=O)Nc3ccc(F)cc3)ccc2O[C@@H](C)CCCCO[C@H]1CN(C)S(=O)(=O)c1cccs1	0	0	0	30	0	8.9	0	0	42	21
Cc1ccc(S(=O)(=O)Nc2ccc3ccccc3c2)cc1	0	0	0	24	0	17	0	0	0	0
COc1ccc(NC(=O)c2cc(-c3cc(F)ccc3OC(C)C)n[nH]2)c(OC)c1	0	0	0	20.6	0	14.7	0	0	0	0
O=C(Nc1ccc(Cl)c(S(=O)(=O)N2CCOCC2)c1)c1cc2ccccc2oc1=O	0	0	0	0	0	0	-	-	-	-
CCOC(=O)c1nn(-c2ccccc2)c(=O)c2c(N)scc12	0	0	0	0	0	0	-	-	-	-
C(=C\c1ccccc1)/CN1CCN(C(c2ccccc2)c2nnnn2-c2ccc3c(c2)OCCO3)CC1 (configuration not stated)	0	0	0	29	0	14	0	0	20	9.9
Cc1cc(NC(=O)C23CC4CC(CC(C4)C2)C3)n[nH]1	0	0	0	0	0	0	-	-	-	-
CC(COc1ccc(F)cc1)CN1CCC(C(O)(c2ccccc2)c2ccccc2)CC1 (configuration not stated)	0	0	0	0	0	0	-	-	-	-
O=C(Nc1ccc(Cl)c(Cl)c1)C1CCN(c2nnc(-n3cccc3)s2)CC1	0	0	0	0	0	0	-	-	-	-
CC1CCN(c2ccc(C(=O)NCc3ccco3)cc2[N+](=O)[O-])CC1	0	0	0	22.8	0	9.0	0	0	0	0
COC(=O)C[C@@H]1CC[C@H]2[C@@H](COc3ccc(NC(=O)Nc4ccccc4C)cc3C(=O)N2C)O1	0	0	0	0	0	0	-	-	-	-
COc1ccc(C(=O)Nc2nc(-c3cccs3)cs2)cc1	0	0	0	20.7	0	10.2	0	0	0	0
